We go through 15 compounds from PubChem BioAssay (NCI).

About 79,000 compounds went through this panel and 15% of them were active in at least one assay; those are over-represented in the sample as a whole. Activity calls are given as the source filed them. No stated cut-off is given here; in the data, active means growth inhibition above about 70%; inactive means the rest.

This assay can be described thus: NCI Yeast Anticancer Drug Screen. Data for the mlh1 rad18 strain (AID 175). The settings on record: S. cerevisiae mlh1 rad18 strain growth inhibition; at 5.0 µM (retest, dose inferred, filed as 0.5); stronger effect = higher value. An outline of the steps: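 Cells of a genetically altered yeast strain, deficient in DNA damage repair, were treated with compound. Their growth was then compared with that of vehicle-treated cultures to give inhibition.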
As to `CCCC(C)(COC(N)=O)COC(=O)NC1CC1` (stereo not given), the growth inhibition is 14% (inactive). In the case of `O=C(O)C(CSC(c1ccccc1)c1ccccc1)NC(=O)C(c1ccccc1)c1ccccc1` (stereo not given), the growth inhibition is 9% (inactive). As for `CC1=CC2CC(C)=C(CC[C@]3(C)CC[C@H]([C@@H](C)C(=O)O)OO3)C(C)(C)C2CC1` (stereo not given in full), the growth inhibition was 60% (inactive). Then `O=[N+]([O-])/C=C/c1c(Cl)cccc1Cl`, with 99% (active); and `O=[n+]1c2ccccc2n([O-])c2ccccc21.[Cl][Cu][Cl]`, with 57% (inactive).

`CC(=O)C(CN1CCOCC1)C(c1ccccc1)c1c(O)c2ccccc2oc1=O` (stereo not given): the growth inhibition was 6% (inactive). Then `CC(C)c1oc(=O)cc2c1C(O)C1OC(=O)C3(C)C(O)C4OC4C2(C)C13` (stereo not given), with 11% (inactive); and `C#CCN1C(=O)N(CC#C)C(=O)C(CC#C)(C(CC=C)c2ccccc2)C1=O` (stereo not given), with -23% (inactive). Then `COC(=O)C1c2c(C)cc3n2C(C=CC3)C1C(=O)OC` (stereo not given), with -9% (inactive); and `[Cl][Hg][c]1ccc(Cl)s1`, with 99% (active). Take `N#CC(Cl)(Cl)CCl`: the growth inhibition is 2% (inactive). Then `O=C1CCC(=O)N1SC(Cl)(Cl)Cl`, with 2% (inactive); and `CCCC(=O)O.CCCC(=O)O.CCCC(=O)O.CCCC(=O)O.[Rh].[Rh]`, with 29% (inactive). For the compound `CC(CCC/C=C/CCCN(C)C(=N)N)CC(C)C1OC(=O)C(C)C(O)/C=C/C(C)C(O)C(C)C(O)C(C)C(O)CCCC(O)CC2(O)OC(CC(OC(=O)CC(=O)O)CC(O)CC(O)C(C)C(O)/C=C/C=C/C1C)CC(O)C2O` (stereo not given), the growth inhibition was 13% (inactive).

In the case of `OC(CN(CCCl)CCCl)C(O)C(O)C(O)CN(CCCl)CCCl` (stereo not given), the growth inhibition was 35% (inactive).
